# Screening data from PubChem BioAssay.
# The list is not random: actives were taken first. Their share in the collection is about 10%.
# G9a block: blocks human histone lysine methyltransferase G9a | AID 504332 | G9a H3K9 monomethylation, AlphaScreen, 2 h | Q96KQ7 | 8.8% of 350,000 active | Potency, µM (series often up to 102 µM), inactives show top-dose activity, negative = inhibition, actives largely listed as inhibitors; also: potency is read from the fitted curve at half-maximal effect; % is scaled to controls: 0 for no effect and ±100 for the full control effect; nearly all actives have a fitted effect of over 75% in size
# Target sequence (Q96KQ7 913-1193 limits assumed): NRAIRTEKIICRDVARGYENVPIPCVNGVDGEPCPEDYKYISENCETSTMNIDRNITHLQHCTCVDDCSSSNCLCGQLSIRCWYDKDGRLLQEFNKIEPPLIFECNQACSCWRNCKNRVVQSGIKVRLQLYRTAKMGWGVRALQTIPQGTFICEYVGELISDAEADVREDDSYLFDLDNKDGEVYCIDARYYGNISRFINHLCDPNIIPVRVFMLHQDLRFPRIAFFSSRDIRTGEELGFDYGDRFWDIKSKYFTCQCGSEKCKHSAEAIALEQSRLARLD
#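 Chemiluminescent proximity detection of H3K9 monomethylation, read after 10 min bead incubation in the dark. Reaction: 20 nM G9a, 500 nM biotin-H3K9 peptide, 20 uM SAM cofactor, 2 h, room temperature, following 15 min enzyme-compound preincubation.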
# HP1b binding inh: HP1-beta chromodomain-methylated histone interaction inhibition | P83916 | AlphaScreen HP1-beta / biotin-H3K9me3 peptide binding | Potency, µM (titrated, usually from 114 µM), without a hit: top-dose activity change, negative = inhibition, hits mostly inhibitors | 0.56% of 390,000 active; also: potency is read from the fitted curve at half-maximal effect; nearly all actives have a fitted effect of over 70% in size
# Target sequence (P83916 whole entry, looked up): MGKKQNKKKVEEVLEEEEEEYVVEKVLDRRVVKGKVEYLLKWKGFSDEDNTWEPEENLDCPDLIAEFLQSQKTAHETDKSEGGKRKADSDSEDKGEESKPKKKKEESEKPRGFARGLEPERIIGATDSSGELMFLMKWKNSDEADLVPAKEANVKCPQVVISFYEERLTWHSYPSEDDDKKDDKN
#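 Compound inhibition of the preformed complex between 50 nM HP1-beta and 50 nM biotinylated H3K9me3 peptide was read by AlphaScreen. Buffer was PBS pH 7.4 with 0.01% Tween-20. Incubations ran 30 min at room temperature, with 10 ug/mL donor/acceptor beads.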
# CtBP-E1A inh: CtBP/E1A binding inhibition; AlphaScreen GST-E1A/His-CtBP binding, 1536-well; stronger effect = lower value; activity change, % (test concentration not listed); 0.49% of 340,000 active; AID 651724; in the data active = activity change below about -65%; inconclusive = mostly about -30% to -63%; also: % is scaled to controls: 0 for no effect and ±100 for the full control effect
#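 Steps: dispense buffer (Tris pH 8.0, NaCl 300 mM, TCEP 1 mM, BSA, Tween 20); add 5X protein mix (GST-E1A, His-CtBP, 125 nM each); pin 23 nL compound; 2 h at 37 °C, dark; add 5X beads (50 ug/mL); 1 h; read.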
# Six1-Eya2 inh: Six1/Eya2 interaction inhibition; Q15475+O00167; AlphaScreen GST-Six1/His-Eya2 binding, biochemical; stronger effect = lower value; activity change, % (concentration not given with the values); 0.56% of 360,000 active; in the data active = activity change below about -65%; inconclusive = mostly about -30% to -63%; also: % is scaled to controls: 0 for no effect and ±100 for the full control effect
#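 AlphaScreen luminescence read after one hour at 37 °C in darkness. Pin-transferred compounds met GST-Six1 and His-Eya2 protein (5X stock 250 nM/500 nM) plus glutathione donor and Ni-chelate acceptor beads (5X, 50 ug/mL).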
# BAZ2B inh: BAZ2B (human) inhibition | Potency, µM (doses to about 114 µM), for the others: at the highest dose activity change, negative = inhibition, hits mostly inhibitors | AlphaScreen BAZ2B-H3K14Ac peptide displacement | Q9UIF8 | 4.4% of 360,000 active | AID 504333; also: potency is read from the fitted curve at half-maximal effect; % is scaled to controls: 0 for no effect and ±100 for the full control effect; nearly all actives have a fitted effect of over 60% in size
#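 AlphaScreen displacement: compounds (up to 110uM) incubated 30 min at room temperature with a preformed 50 nM BAZ2B/50 nM biotinylated H3K14Ac peptide complex in PBS pH 7.4 with Tween-20. Donor and acceptor beads at 10 ug/mL final added, 20 min light-protected before reading.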
# JMJD2A Tudor inh: blocks the human JMJD2A Tudor domain; O75164; AlphaScreen JMJD2A-Tudor / H3K4me3 peptide binding; Potency, µM (doses to about 114 µM), inactives show top-dose activity change, negative = inhibition, hits mostly inhibitors; 4.4% of 390,000 active; AID 504339; also: potency is read from the fitted curve at half-maximal effect; % is scaled to controls: 0 for no effect and ±100 for the full control effect; nearly all actives have a fitted effect of over 50% in size
# Starred values were filed as active, the others as inactive; ? = inconclusive; nt = no result shown; [ ] = dose if it differs, or a comment. Unless noted, calls follow the shape of the dose curve; as a rule, active = well fitted inhibition curve with a large enough effect; inconclusive = small, poorly fitted or top-dose-only effect; inactive = no such curve, though single readings can be large or run the other way.
SMILES,G9a block,HP1b binding inh,CtBP-E1A inh,Six1-Eya2 inh,BAZ2B inh,JMJD2A Tudor inh
Cc1ccc(OCc2nc(C#N)c(NCc3ccco3)o2)cc1,50µM*,-9%,-16,-15,35µM*,?
O=C(c1ccc2c(c1)N(Cc1ccc(Cl)cc1)C(=O)c1ccccc1S2(=O)=O)N1CCCCCC1,-25%[59 µM],24%,nt,nt,-20%,-10%
Cc1ccc(NC(=O)CCN2CCC(C)CC2)cc1,nt,46%,6,6,?,2%
CCCN1CCN(CCCNC(=O)c2ccc3c(c2)NC(=O)c2ccccc2S3)CC1,-10%,12%,nt,0,-8%[57.1 µM],-12%
CCCCOc1ccc(CNC(=O)CN2CCSc3ccccc32)cc1,?,-10%[57 µM],nt,nt,?,?
CCCN1C(=O)S/C(=C/c2ccc(N3CCOCC3)o2)C1=O,-111%[12.7 µM],20%,-1,2,?,-20%
COC(=O)c1cc(S(=O)(=O)N2CCN(c3ccc(OC)cc3)CC2)c[nH]1,?,15%,nt,nt,-10%,-23%
O=C(O)c1cnc2ccccc2n1,13%[59 µM],?,22,16,?,20µM*
COc1cc(/C=C/c2ccc3cccc([N+](=O)[O-])c3n2)ccc1OCC(=O)O,40µM*,5%,-26,?,56µM*,-19%
Cc1ccc(Nc2nc(-c3sc(NC(=O)c4ccc([N+](=O)[O-])cc4)nc3C)cs2)cc1,nt,nt,nt,nt,45µM*,nt
Cc1cc(C)c(NC(=O)C2CCCN2CCC(C)C)c(C)c1 (centres undefined),?,25%,2,0,-3%,0%
O=C1c2c([N+](=O)[O-])cc([N+](=O)[O-])cc2S(=O)N1Cc1ccccc1 (centres undefined),0.89µM*,?,-5,-4,45µM*,89µM*
Cc1cccc(-c2n[nH]c(=S)n2Cc2ccccc2)c1,0.71µM*,9%,-4,1,-31%,40µM*
CCCCCC(O)CCc1n[nH]c(=S)n1-c1ccccc1 (centres undefined),8.9µM*,13%,-4,6,5%[57.1 µM],20µM*
Cc1ccc(NC(=O)Cc2c(Cl)cccc2Cl)cc1S(=O)(=O)N(C)C,-11%[59 µM],36%,0,-3,0%,-25%
Cc1ccccc1C(=O)Nc1cccc(OCc2cc(=O)n3c4c(sc3n2)CCCC4)c1,2%[59 µM],32%,nt,nt,-24%,-13%
O=C(CSc1nc2nccnc2c(=O)n1CCc1c[nH]c2ccccc12)Nc1ccc(F)cc1,9%[59 µM],10%,nt,nt,-5%,-17%
Cc1cccc(C)c1-n1nnnc1SCC(=O)N1CCNC1=O,45µM*,29%,8,-2,3%,3%
O=S(=O)(c1ccc(Br)cc1)N1CCN(S(=O)(=O)c2ccc3c(c2)OCCO3)CC1,nt,nt,nt,nt,nt,-9%
CCn1ccc2cc(S(=O)(=O)N3CCC(C(=O)NCCc4ccc(SC)cc4)CC3)ccc21,3%[59 µM],8%[57 µM],nt,nt,-7%,-25%
S=C(c1ccc(-c2ccc(Cl)c(Cl)c2)o1)N1CCOCC1,?,?,6,?,11µM*,35µM*
OCCCn1c(-c2ccccc2)csc1=Nc1ccccc1,22µM*,?,-15,-19,56µM*,?
CCc1cc(=O)oc2c(CN3CCN(C)CC3)c(O)ccc12,-1%[2.33 µM],21%,-9,1,27%,1%
CC(=O)Nc1ccccc1-c1nc2ccccc2n(CC(=O)Nc2cccc(C)c2C)c1=O,?,39%,nt,nt,1%,-23%
COC(=O)c1ccccc1NC(=O)c1ccccc1SC,8.9µM*,40%,3,7,62%,26%
SMILES,G9a block,HP1b binding inh,CtBP-E1A inh,Six1-Eya2 inh,BAZ2B inh,JMJD2A Tudor inh
CC(=O)N1CCC2(CC1)OC(=O)C(C)=C2C(=O)NCc1cccc(Cl)c1,10%[59 µM],-12%,nt,nt,2%,-4%
S=C(Nc1ccccc1)c1ccccn1,13%[12.7 µM],?,-75*,-84*,35µM*,56µM*
CCCNC(=O)c1ccccc1SCc1c(C)noc1C,25µM*,53%,6,1,79µM*,1%
S=c1[nH]nc(CCSCc2ccccc2)n1-c1ccccc1,3.5µM*,11%,nt,-2,?,40µM*
CC(C)NC(=O)CSc1nc(Cc2cccs2)nc2ccccc12,25µM*,27%,8,-1,1%,-31%
O=C1C(=Cc2cn(-c3ccccc3)nc2-c2ccc(OCc3ccccc3)cc2)SC(=S)N1CCS(=O)(=O)O,nt,nt,-19,-74*,nt,nt
Cn1c(SCn2nnc3ccccc3c2=O)nc2ccccc2c1=O,50µM*,nt,nt,nt,-7%,nt
CCOc1ccc(Nc2nc3ccccc3n3nnnc23)cc1,-14%,13%,5,-2,34%,?
Cc1c(Cl)cccc1NC(=S)NC(=O)c1cncc(Br)c1,nt,-22%,-7,-10,nt,-9%
O=C(NCc1ccc2c(c1)OCO2)c1ccc2c(c1)N(Cc1ccccc1F)C(=O)c1ccccc1S2=O (centres undefined),3%[59 µM],17%,nt,nt,-18%,-21%
NC(Cc1ccc(F)cc1)c1csc(Nc2cc(NCc3ccco3)ncn2)n1 (centres undefined),nt,nt,-76*,?,nt,nt
Cc1ccc(N=N/C(=C\O)C(=O)c2ccc(Cl)cc2)cc1,25µM*,?,nt,-25,11µM*,-35%[11.4 µM]
CCCn1c(CCC(=O)Nc2ccc(OCC)cc2)nc2cccnc21,-6%[59 µM],31%,nt,nt,-11%,-13%
CCOc1ccccc1/C=C/c1onc(C)c1S(=O)(=O)N1CCC(C(=O)N2CCCCC2)CC1,4%[59 µM],41%,nt,nt,2%,-13%
C=CCOc1ccc(/C=C/C(=O)N2CCCN(S(=O)(=O)c3c(C)noc3C)CC2)cc1,45µM*,19%,2,3,-5%,-6%
O=C(C(=O)N1CCN(c2ccccc2)CC1)c1c[nH]c2ccccc12,17%[59 µM],3%,-2,-21,?,-28%
Cn1cccc1/C=N/N1CCN(Cc2ccc(Cl)cc2)CC1,40µM*,40µM*,-12,?,32µM*,50µM*
COc1cc(NC(=O)CC(C)S(=O)(=O)c2cc3c4c(c2)CCN4C(=O)CC3)cc(OC)c1 (centres undefined),-39%[59 µM],22%,nt,nt,2%,-2%
Cc1nc2c(-c3ccccc3)c(C)nn2c(C)c1CCC(=O)N1CCN(c2ccc(F)cc2)CC1,-4%[59 µM],22%,nt,nt,-24%,-21%
CCOC(=O)c1c(NC(=O)COC(=O)c2ccncc2)sc(C)c1C,-31%,4%,1,17,-22%,-13%
C/C(=N\Nc1ccc(C(F)(F)F)cc1[N+](=O)[O-])C(C)C,11µM*,40µM*,-4,4,10µM*,?
COc1ccc(N2CCN(c3oc(-c4ccc(COc5cccc(C)c5)o4)nc3C#N)CC2)cc1,?,19%,nt,nt,?,?
CCN(CC)c1ccc(NC(=O)c2ccc3c(c2)OCO3)cc1,6.3µM*,?,-17,-27,45µM*,?
